Here are results for 22 molecules from PubChem BioAssay AID1851 (National Center for Advancing Translational Sciences (NCATS), 2009).

Out of some 16,000 compounds screened, about 4,000 (25%) were called active. Roughly 26% stayed inconclusive and do not appear here. Calls come from the whole dose curve; as a rule, active = well fitted curve in the direction sought with a large enough effect; inconclusive = small, poorly fitted or top-dose-only effect, or effect the other way; inactive = no such curve, though single readings can be large or run the other way. Not all results are given here.
% is set by controls: 0 for no effect and ±100 for the full control effect.

In this assay the target is Cytochrome P450 2C9 (Homo sapiens) (UniProt P11712). The assay can be described thus: Cytochrome panel assay with activity outcomes. The following applies: recombinant CYP, pro-luciferin dealkylation, luminescence, p450-cyp2c9; series mostly up to 57.1 µM; activity, negative = inhibition: at the top concentration.
Sequence of Cytochrome P450 2C9 (Homo sapiens) (P11712 whole entry, looked up): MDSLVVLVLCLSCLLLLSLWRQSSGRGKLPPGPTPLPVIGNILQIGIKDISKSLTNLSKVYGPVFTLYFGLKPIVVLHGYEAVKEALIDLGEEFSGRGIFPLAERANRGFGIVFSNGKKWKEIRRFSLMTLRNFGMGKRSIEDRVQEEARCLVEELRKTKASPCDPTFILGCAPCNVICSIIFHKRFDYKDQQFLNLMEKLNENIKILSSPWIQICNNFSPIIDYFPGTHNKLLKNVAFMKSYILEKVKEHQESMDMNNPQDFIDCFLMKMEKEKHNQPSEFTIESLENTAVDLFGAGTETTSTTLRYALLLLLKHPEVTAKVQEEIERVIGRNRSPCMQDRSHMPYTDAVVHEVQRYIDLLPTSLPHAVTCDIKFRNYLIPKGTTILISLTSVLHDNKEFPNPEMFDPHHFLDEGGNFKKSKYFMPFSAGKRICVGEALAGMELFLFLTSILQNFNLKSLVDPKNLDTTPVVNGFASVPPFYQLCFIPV
For the molecule `Cc1nc2ccccc2nc1-c1ccc(N=[N+]([O-])c2ccc(-c3nc4ccccc4nc3C)cc2)cc1`, the “activity, negative = inhibition” value is -2.63% [at 11.4 µM] (inactive). On the same count and under the same terms, the result for `CCC(=O)Nc1nnc(C(C)(C)C)s1` reads -24.6% (inactive).

For the molecule `CO[C@H]1COC(=O)[C@H](C)NC(=O)C/C=C\[C@@H](C)[C@@H](NS(=O)(=O)c2ccc(C)cc2)COC(=O)C/C=C\[C@@H]1C`, the activity, negative = inhibition was -2.5% [at 11.4 µM] (inactive). With `CN(C)c1ncc2nc(-c3cccs3)c(=O)n(C[C@H]3CCCO3)c2n1`, the “activity, negative = inhibition” value is 6.79% (inactive). For the molecule `O=C(c1cccc(F)c1)N1CCC[C@@]2(CCN(c3ccccc3)C2)C1`, the “activity, negative = inhibition” value is 4.38% (inactive). `Cc1ccc(OC(=O)c2ccc(N3CCOCC3)c([N+](=O)[O-])c2)cc1`: the half-maximal activity concentration (AC50) (commonly the midpoint of the concentration-response curve, whichever way the signal moves) is 14.1 µM (active). `CSc1ccc(CNc2ccc(Cl)cc2)cc1`: the AC50 was 6.31 µM (active). For the molecule `C#CCSc1nncn1C(=O)/C=C/c1ccccc1`, the AC50 was 3.98 µM (active). For the molecule `CO[C@H]1COC(=O)[C@@H](C)COC(=O)[C@@H](Cc2ccccc2)NC(=O)C/C=C\[C@H]1C`, the activity, negative = inhibition is 5.22% [at 11.4 µM] (inactive).

For `O=C(Nc1ccc(F)cc1)c1ccc(-n2ccnc2)nc1`, the half-maximal activity concentration (AC50) is 0.178 µM (active). With `O=C(O)Cc1cccnc1`, the activity, negative = inhibition is 12.8% [at 11.4 µM] (inactive). For the molecule `CCN(CC)S(=O)(=O)c1cc(C(=O)Nc2ccccc2C(=O)O)ccc1OC`, the AC50 was 2.24 µM (active).

On to `O=C(c1cccc(F)c1)N1CCC2(CC1)CN(c1cccc(-c3ccccc3)c1)C2`, for which the “activity, negative = inhibition” value was -14.6% (inactive). Regarding `C[C@@](N)(C(=O)O)c1ccc(S(=O)(=O)O)cc1`, the AC50 entry is “inactive”. Consider `Cc1cc(C)n2c(SCC(=O)N(C)C3CCS(=O)(=O)C3)nnc2n1` (configuration not stated), for which the “activity, negative = inhibition” value is -6.22% (inactive). Take `Cc1ccc(NCC(=O)N/N=C/c2ccc(OC(=O)c3ccco3)cc2)cc1`: the AC50 was 8.91 µM (active).

Take `Cn1cc(-c2nc3cnc(N4CCNCC4)nc3n(-c3ccccc3)c2=O)c2ccccc21`: the “activity, negative = inhibition” value is -8.65% (inactive). For the molecule `COc1ccccc1CC(=N)N1C[C@@H]2C(=O)CCC(c3ccccc3)(c3ccccc3)[C@@H]2C1`, the “activity, negative = inhibition” value was 1.86% (inactive). For the molecule `CCc1ccc(CN(C(=O)c2cc3ccccc3oc2=O)C2CCS(=O)(=O)C2)cc1` (configuration not stated), the AC50 is 8.91 µM (active). Same read-out and setting: the result for `Cc1ccc(C)c(NC(=S)N(CCc2nc3cc(C)c(C)cc3[nH]2)Cc2cccnc2)c1` reads 3.98 µM (active). As for `CC1CCN(CC(=O)N2c3ccccc3Sc3cc4ccccc4cc32)CC1`, the activity, negative = inhibition is -17.9% [at 11.4 µM] (inactive).

Regarding `COc1cccc(C2=NOC(C(=O)NCc3ccccn3)C2)c1` (configuration not stated), the “activity, negative = inhibition” value was 14.7% (inactive).
